Results on 18 molecules are retold here after PubChem BioAssay (NCATS).

Several values for one entry are separate records, joined by “and”; a condition that tells them apart may be missing. Equal values may be shown once. Inconclusive results are not listed. Activity calls are given as the source filed them. Calls follow the shape of the dose curve; as a rule, active = well fitted curve in the direction sought with a large enough effect; inconclusive = small, poorly fitted or top-dose-only effect, or another doubt; inactive = no such curve, though single readings can be large; an effect the other way counts as inactive or inconclusive.

Experiment [1] in a line: qHTS to identify inhibitors of the type 1 interferon - major histocompatibility complex class I in skeletal muscle: primary screen against the NCATS Pharmaceutical Collection (AID 1347407). In short, it runs like this: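 Luminescence from HiBiT-tagged endogenous HLA-B*08:01 served as the read-out of IFN-beta-induced MHC class I in CRISPR-engineered C25cl48 myoblasts. Cells received 4 ng/ml IFN-beta plus compound (high final 46 uM, […]) for 24 h.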
(qHTS replaces the single test concentration by a dilution series.)

The nature of experiment [2]: qHTS for inhibitors of adenylyl cyclases using a fission yeast platform: a pilot screen against the NCATS LOPAC library (AID 1347410). In short, it runs like this: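 Fission yeast qHTS: CHP2027 cells (AC9-GNAS-PDE4D2, fbp1-GFP), 5x10^6 cells/mL working density, EMM + His/Lys/Ura; LOPAC at up to 57 µM final; 18 h dark, 30C; GFP by laser cytometry. DPI positive control, DMSO vehicle.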

For experiment [3], the target named is Protein phosphatase 1D (Homo sapiens) (UniProt O15297). The experiment can be described thus: RapidFire Mass Spectrometry qHTS Assay for Modulators of WT P53-Induced Phosphatase 1 (WIP1) (AID 1347424). Also: series mostly up to about 63 µM. The procedure, abridged:
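RapidFire MS readout of dephosphorylated VEPPL-S-QETFS product, with 1 uM isotope-labelled peptide standard. Reaction: 10 nM WIP1, 2 uM phosphopeptide substrate, 5 min, room temperature, after 1 h compound preincubation; stopped with 0.5% formic acid.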

For experiment [4] the target is unchanged. The experiment can be described thus: Rhodamine-PBP qHTS Assay for Modulators of WT P53-Induced Phosphatase 1 (WIP1) (AID 1347425). The procedure, abridged:
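Read-out: Rhodamine-PBP fluorescence (ex 525/em 598 nm) for released Pi, read each minute for 11 min after adding 10 uM VEPPL-pS-QETFS; signal taken as f1 minus pre-substrate f0. Enzyme 5 nM WIP1 with 1 hr room-temperature compound preincubation.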

Experiment [5] in a line: Validation qHTS assay for inhibitors of Activation Induced Cytidine Deaminase (AID): UDG Counterscreen signal (AID 1347427). The procedure, abridged:
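Fluorescence at 560 nm excitation, 665 nm emission reports UDG signal after 250 mM NaOH (2x) addition and 30 min. Enzymes (AID 1 uM, UDG 2 U/mL, at 4/3x) preincubated 10 min with compound, then 4 h with 4x 250 nM DJC20/DJC23 substrate at room temperature.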

Experiment [6] deals with Single-stranded DNA cytosine deaminase (Homo sapiens) (UniProt Q9GZX7). Put plainly: Validation qHTS assay for inhibitors of Activation Induced Cytidine Deaminase (AID): AID signal (AID 1347429). In short, it runs like this: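 Steps: dispense AID with UDG; pin-transfer compound up to 114 uM final; add DJC20/DJC23 substrate and hold 4 hr at room temperature; add NaOH, hold 30 min; read FRET signal (540/590 nm).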
Single-stranded DNA cytosine deaminase (Homo sapiens), sequence (Q9GZX7 whole entry, looked up): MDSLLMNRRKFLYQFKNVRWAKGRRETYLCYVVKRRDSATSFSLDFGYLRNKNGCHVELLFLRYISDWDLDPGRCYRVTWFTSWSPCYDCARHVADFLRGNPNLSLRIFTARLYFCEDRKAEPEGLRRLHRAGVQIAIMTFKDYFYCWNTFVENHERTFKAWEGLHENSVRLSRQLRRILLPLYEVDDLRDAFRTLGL

A short description of experiment [7]: Primary qHTS for inhibitors of La Crosse Virus (LACV) - induced cell death in SH-SY5Y cells (AID 1508616).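 Also: top concentration of the series differs between compounds; higher means more rescue of cells from virus-induced death.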 In short, it runs like this:
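SH-SY5Y, 6000 cells/well; cpd via pin tool in DMSO; LACV 0.01 MOI; 6 d 37C 5% CO2; ATPLite, 5 min RT; luminescence normalized to ±virus DMSO controls.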

Experiment [8] has as its target Calcium and integrin-binding protein 1 (Homo sapiens) (UniProt Q99828). Put plainly: Validation qHTS for Identification of Calcium Integrin Binding protein 1 (CIB1) Competitor (AID 1508618). In short, it runs like this: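 CIB1-GST (1 uM final) in 5 mM HEPES pH 7.4, 125 mM NaCl, 5 mM CaCl2, 0.01% Tween20 was preincubated 15 min at room temperature with compound (up to 114 uM), then FITC-alphaIIb peptide (100 nM) added for 15 min; fluorescence polarization read.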

The target is the same in experiment [9]. Put plainly: Primary qHTS for Identification of Calcium Integrin Binding Protein 1 (CIB1) Competitor (AID 1508620).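 Also: GST tagged CIB1 binding a fluorescein labelled alphaIIb integrin peptide tracer; top concentration of the series differs between compounds.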 The procedure, abridged:
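Fluorescence polarization competition: GST-tagged CIB1 (1 uM final) preincubated with compound 15 min at room temperature, then FITC-labelled alphaIIb peptide (100 nM final) added. After 15 min at room temperature, polarization read at Ex 480/Em 540.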

Experiment [10] in a line: qHTS to identify inhibitors of the type 1 interferon - major histocompatibility complex class I in skeletal muscle: primary screen against the NCATS Mechanism Interrogation Plate v5.0 (MIPE) Libary (AID 1347411). Also: nearly all actives have a fitted effect of over 65% in size. Also: potency is read from the fitted curve at half-maximal effect. The procedure, abridged: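 Seed engineered human myoblasts (HLA-B HiBit) in medium without dexamethasone containing 4 ng/ml IFN-beta; after 1 hr add compound titrations (top 46 uM final). Incubate 24 hrs at 37 C, lyse 10 min with HiBiT reagent, read luminescence.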

A short description of experiment [11]: Counterscreen qHTS for small molecule stabilizers of the endoplasmic reticulum resident proteome: GLuc-NoTag assay (AID 1508627). Also: potency is read from the fitted curve at half-maximal effect. The procedure, abridged:
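Counterscreen line: SH-SY5Y-GLuc-NoTag. Seed, 5 h; compound, 19 h; thapsigargin 100 nM, 4 h; 37C/5% CO2. Readout: secreted GLuc luminescence, coelenterazine 0.07x final, no lysis.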
On the technique in general: Counterscreens check selectivity or assay interference.

A short description of experiment [12]: qHTS to identify inhibitors of the type 1 interferon - major histocompatibility complex class I in skeletal muscle: primary screen against the NCATS LOPAC collection (AID 1347405).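 Also: human myoblasts with HiBiT tag on endogenous HLA-B stimulated by IFN-beta; lytic HiBiT luminescence reporting HLA-B protein level.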 The procedure, abridged:
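First, engineered myoblasts carrying HLA-B-HiBiT were seeded in medium lacking dexamethasone with 4 ng/ml IFN-beta. After 1 hr, compounds were pinned in (top 46 uM final, 7 points). After 24 hrs at 37 C, luminescence was measured following 10 min lysis.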

Calcium and integrin-binding protein 1 (Homo sapiens), sequence (Q99828 whole entry, looked up): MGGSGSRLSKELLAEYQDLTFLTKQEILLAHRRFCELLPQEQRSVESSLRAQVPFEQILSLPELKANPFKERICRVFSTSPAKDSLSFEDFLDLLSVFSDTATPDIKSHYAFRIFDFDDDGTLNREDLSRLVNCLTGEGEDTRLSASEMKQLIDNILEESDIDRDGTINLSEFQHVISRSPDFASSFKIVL
Protein phosphatase 1D (Homo sapiens), sequence (O15297 whole entry, looked up): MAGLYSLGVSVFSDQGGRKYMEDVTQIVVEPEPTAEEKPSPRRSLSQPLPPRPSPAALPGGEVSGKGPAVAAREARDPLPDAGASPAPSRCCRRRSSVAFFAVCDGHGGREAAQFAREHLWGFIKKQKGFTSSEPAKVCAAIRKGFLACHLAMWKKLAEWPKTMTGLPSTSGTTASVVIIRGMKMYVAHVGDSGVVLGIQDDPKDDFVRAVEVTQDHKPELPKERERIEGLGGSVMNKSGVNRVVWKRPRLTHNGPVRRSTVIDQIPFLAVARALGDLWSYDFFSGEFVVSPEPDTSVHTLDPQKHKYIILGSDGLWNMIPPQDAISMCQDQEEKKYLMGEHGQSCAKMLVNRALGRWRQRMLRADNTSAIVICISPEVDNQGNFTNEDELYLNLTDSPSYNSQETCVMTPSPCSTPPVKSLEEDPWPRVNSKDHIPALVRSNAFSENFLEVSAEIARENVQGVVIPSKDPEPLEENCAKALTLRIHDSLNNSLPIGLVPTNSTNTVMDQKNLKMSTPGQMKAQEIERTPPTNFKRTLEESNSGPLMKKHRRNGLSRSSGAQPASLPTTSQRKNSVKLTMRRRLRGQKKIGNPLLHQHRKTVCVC

As for `Fc1ccc([C@@H]2CCNC[C@H]2COc2ccc3c(c2)OCO3)cc1`, the Potency entry in experiment [1], in experiment [3], in [5], in experiment [6], in [7] and in experiment [8] was “inactive” throughout. Moreover, the Potency result in [9] was “inactive”. In addition, the molecule was called inactive in [2] and in experiment [4].

Turning to `O=C(Nc1ccc([N+](=O)[O-])cc1Cl)c1cc(Cl)ccc1O`, the molecule was classed as inactive in experiment [2] and in [4]. Moreover, the Potency result in [10], in experiment [3], in experiment [5], in experiment [6] and in experiment [9] was “inactive” throughout. Moreover, in [11], the Potency is 3.98 µM (active).

`Nc1ccn([C@H]2CC[C@@H](CO)O2)c(=O)n1`: the Potency entry in [12], in [3], in [6], in experiment [8] and in [9] was “inactive” in each case. In addition, the call in experiment [2] and in experiment [4] was inactive.

Turning to `CN(C)C(=N)N=C(N)N`, the Potency result in experiment [3] and in experiment [9] was “inactive” each time. Further, the result in experiment [4] was inactive.

For the molecule `Cc1cn([C@H]2C[C@H](N=[N+]=[N-])[C@@H](CO)O2)c(=O)[nH]c1=O`, the Potency result in experiment [3], in [7] and in experiment [9] was “inactive” each time. The molecule was classed as inactive in experiment [4].

For the molecule `Clc1ccccc1C(c1ccccc1)(c1ccccc1)n1ccnc1`, the molecule was classed as inactive in experiment [2] and in [4]. Further, the Potency result in experiment [3], in experiment [6], in experiment [7] and in experiment [9] was “inactive” each time.

`C[C@@H]1CC(=O)NN=C1c1ccc(NN=C(C#N)C#N)cc1`: the Potency entry in experiment [1], in [3] and in experiment [9] was “inactive” throughout. In addition, the Potency is 18.6 µM (active) in experiment [10]; 14.1 µM (active) and 28.2 µM (active) in experiment [11].

With `CC1(C)O[C@H]2CC(=O)OC[C@]23[C@H]2CC[C@@]4(C)[C@H](c5ccoc5)OC(=O)[C@H]5O[C@]54[C@]2(C)C(=O)C[C@@H]13`, the Potency result in [1], in [3] and in [9] was “inactive” each time. The call in experiment [4] was inactive.

Consider `CN1CCN2c3ccccc3Cc3ccccc3C2C1` (stereo not drawn), for which the Potency entry in [12], in [3], in [6], in experiment [7], in [8] and in experiment [9] was “inactive” throughout. For the same molecule, the call in [2] and in experiment [4] was inactive.

As to `Cn1c(=O)c2[nH]cnc2n(C)c1=O`, the Potency result in [3], in experiment [7], in experiment [8] and in [9] was “inactive” throughout. For the same molecule, the molecule was classed as inactive in experiment [4].

With `CC(COc1ccccc1)N(CCCl)Cc1ccccc1` (stereo not drawn), the Potency entry in experiment [10], in experiment [3], in [5], in experiment [6], in [7] and in experiment [9] was “inactive” in each case. In addition, the call in experiment [4] was inactive.

Take `O=c1c(O)c(-c2ccc(O)c(O)c2)oc2cc(O)cc(O)c12`: the Potency result in experiment [1], in experiment [10], in [3], in experiment [5], in experiment [6] and in [7] was “inactive” throughout. The Potency entry in [9] and in [11] was “inactive” in each case. Moreover, the call in [2] was inactive.

Turning to `CN1C2CCC1CC(OC(=O)C(CO)c1ccccc1)C2` (stereo not drawn), in [2], the molecule was called inactive. The Potency result in [7] and in [8] was “inactive” in each case.

As for `COC(=O)Nc1nc2ccc(C(=O)c3cccs3)cc2[nH]1`, the outcome in experiment [2] and in [4] was inactive. The Potency entry in [3], in experiment [6], in experiment [8] and in [9] was “inactive” in each case.

Consider `COc1ccc(CCN(C)CCCC(C#N)(c2ccc(OC)c(OC)c2)C(C)C)cc1OC` (stereo not drawn), for which the molecule was classed as inactive in experiment [2] and in experiment [4]. Further, the Potency entry in [3] and in experiment [11] was “inactive” in each case.

Regarding `COc1ccc2c(c1)c(CC(=O)O)c(C)n2C(=O)c1ccc(Cl)cc1`, the Potency result in experiment [5], in [6], in experiment [7], in experiment [8] and in experiment [9] was “inactive” in each case.

Take `COc1ccccc1OCCNCC(O)COc1cccc2[nH]c3ccccc3c12` (stereo not drawn): the Potency result in [12], in experiment [3], in [6], in [7], in experiment [8] and in [9] was “inactive” throughout. Also, the call in experiment [2] and in experiment [4] was inactive. For the same molecule, the Potency in experiment [11] is 44.7 µM (active) and 35.5 µM (active).

`COc1cc2nc(N3CCN(C(=O)c4ccco4)CC3)nc(N)c2cc1OC`: the call in experiment [2] and in experiment [4] was inactive. For the same molecule, the Potency result in experiment [3], in experiment [7], in [8] and in experiment [9] was “inactive” throughout.
